# Data reported in PubChem BioAssay (Tox21).
# “And” between values parts separate entries of the source, which are not always exact repeats. Identical values can stand only once. Records with an inconclusive call do not appear. Where a call stands in place of a potency, no number is given. Where a structure was tested more than once in an assay, its records may differ in their call. The source made the active and inactive calls. Unless noted, calls follow the shape of the dose curve; as a rule, active = well fitted curve in the direction sought with a large enough effect in the repeat runs; inconclusive = weak or mixed curves; inactive = no such curve, though single readings can be large; an effect the other way counts as inactive or inconclusive.
# Key:
# [1] = qHTS assay to identify small molecule agonists of H2AX (AID 1224845; active = well fitted activation curve with a large enough effect in the signal ratio in the repeat runs, not every such curve was filed as active; the % refers to the signal ratio)
# In short: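 Wild-type CHO-K1 cells plated overnight, then exposed 3 hr at 37C to compounds at 15 concentrations (0.76% DMSO). Lysed, then HTRF anti-pH2AX(S139)-cryptate/anti-H2AX-d2 detection after 24 hr at room temperature; emissions 665 and 620 nm.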
# [2] = qHTS assay to identify small molecule agonists of the hypoxia (HIF-1) signaling pathway (AID 1224846; active = well fitted activation curve with a large enough effect in the signal ratio in the repeat runs, not every such curve was filed as active; the % refers to the signal ratio)
# In short: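 HRE-bla ME-180 cells (beta-lactamase reporter under hypoxia response element) were plated at 2,000 cells/well in medium with 0.5% dialyzed FBS, rested 5 hrs, then given compounds in DMSO for 17 hrs at 37C, 5% CO2. Reporter induction was read with CCF4-AM FRET substrate.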
# [3] = qHTS assay to identify small molecule antagonists of the estrogen related receptor (ERR) signaling pathway from Tox21 library (AID 1224848); also: nearly all actives have a fitted effect of over 50% in size
# In short: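 Screening used an ERR reporter line supplied by NTP, exposed for 18 h at 37 C to library compounds delivered in DMSO. Signal was luciferase luminescence developed with ONE-Glo at room temperature for 30 min.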
# [4] = qHTS assay to identify small molecule agonists of the estrogen related receptor (ERR) signaling pathway from Tox21 library (AID 1224849; calls by dose curve; also: nearly all actives have a fitted effect of over 15% in size); conditions: ERR reporter cell line, ONE-Glo luciferase, 18 h
# In short: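 ERR reporter cell line (NTP) seeded, rested 6 h at 37 C/5% CO2, then pinned with Tox21 compounds in DMSO. After 18 h at 37 C, ONE-Glo luciferase luminescence was read following 30 min at room temperature.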
# [5] = qHTS RealTime-Glo MT Cell Viability Assay in HEK293 cells - 32 hour (AID 1224868); also: nearly all actives have a fitted effect of over 50% in size; also: potency is read from the fitted curve at half-maximal effect
# In short: (§1)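 Cells + reagent dispensed (600 cells/well, HEK293) → 5 h at 37 C/5% CO2 → 23 nL compound in DMSO pinned → 40 h at 37 C → luminescence read at 0, 8, 16, 24, 32, 40 h.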
# [6] = A CellTox Green Cytotoxicity Assay to monitor cytotoxicity in HEK293 cells - 0 hour (AID 1224869); also: nearly all actives have a fitted effect of over 50% in size; also: potency is read from the fitted curve at half-maximal effect
# In short: (§2)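 HEK293 cells premixed with CellTox Green dye were seeded at 600 cells/well and left 5 h at 37 C/5% CO2 before pin transfer of 23 nL compound in DMSO. Fluorescence from dye bound to dead-cell DNA was read during 40 h treatment.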
# [7] = qHTS RealTime-Glo MT Cell Viability Assay in HepG2 cells - 40 hour (AID 1224870); also: nearly all actives have a fitted effect of over 50% in size; also: potency is read from the fitted curve at half-maximal effect
# In short: (§3)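 HepG2 cells mixed with RealTime-Glo MT reagents (NanoLuc plus cell-permeant prosubstrate) were seeded at 600 cells/well, incubated 5 h at 37 C/5% CO2, then pinned with compounds in DMSO; nonlytic luminescence tracked viability during 40 h treatment.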
# [8] = A CellTox Green Cytotoxicity Assay to monitor cytotoxicity in HEK293 cells - 40 hour (AID 1224871); also: nearly all actives have a fitted effect of over 45% in size; also: potency is read from the fitted curve at half-maximal effect
# In short: as §2
# [9] = qHTS RealTime-Glo MT Cell Viability Assay in HEK293 cells - 16 hour (AID 1224872); also: nearly all actives have a fitted effect of over 50% in size; also: potency is read from the fitted curve at half-maximal effect
# In short: as §1
# [10] = qHTS RealTime-Glo MT Cell Viability Assay in HepG2 cells - 8 hour (AID 1224873); also: nearly all actives have a fitted effect of over 55% in size
# In short: as §3
# [11] = qHTS RealTime-Glo MT Cell Viability Assay in HEK293 cells - 40 hour (AID 1224874); conditions: RealTime-Glo luminescence; max response: stronger effect = lower value; also: nearly all actives have a fitted effect of over 50% in size; also: potency is read from the fitted curve at half-maximal effect
# In short: (§4)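 HEK293 cells mixed with RealTime-Glo reagents (NanoLuc plus cell-permeant prosubstrate) at 600 cells/well, preincubated 5 h at 37 C/5% CO2, then given 23 nL compound in DMSO. Nonlytic luminescence from viable cells was read at 0, 8, 16, 24, 32 and 40 h.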
# [12] = A CellTox Green Cytotoxicity Assay to monitor cytotoxicity in HEK293 cells - 24 hour (AID 1224875); also: nearly all actives have a fitted effect of over 45% in size
# In short: as §2
# [13] = A CellTox Green Cytotoxicity Assay to monitor cytotoxicity in HepG2 cells - 16 hour (AID 1224876); also: nearly all actives have a fitted effect of over 45% in size; also: potency is read from the fitted curve at half-maximal effect
# In short: (§5)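 HepG2 cells were seeded together with the CellTox Green dye at 600 cells/well, left 5 h at 37 C/5% CO2, then given compounds in DMSO. Fluorescence from dye bound to dead-cell DNA was read repeatedly over 40 h of treatment at 37 C.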
# [14] = qHTS RealTime-Glo MT Cell Viability Assay in HepG2 cells - 32 hour (AID 1224877); also: nearly all actives have a fitted effect of over 55% in size
# In short: (§6)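 Real-time, nonlytic viability: 600 HepG2 cells/well mixed with NanoLuc enzyme plus prosubstrate; 5 h settle, compound (DMSO) added by pintool; luminescence monitored over 40 h at 37 C.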
# [15] = A CellTox Green Cytotoxicity Assay to monitor cytotoxicity in HepG2 cells - 24 hour (AID 1224878); also: nearly all actives have a fitted effect of over 45% in size; also: potency is read from the fitted curve at half-maximal effect
# In short: as §5
# [16] = A CellTox Green Cytotoxicity Assay to monitor cytotoxicity in HepG2 cells - 40 hour (AID 1224879); also: nearly all actives have a fitted effect of over 40% in size; also: potency is read from the fitted curve at half-maximal effect
# In short: as §5
# [17] = qHTS RealTime-Glo MT Cell Viability Assay in HEK293 cells - 0 hour (AID 1224880)
# In short: as §4
# [18] = A CellTox Green Cytotoxicity Assay to monitor cytotoxicity in HEK293 cells - 32 hour (AID 1224881); also: nearly all actives have a fitted effect of over 40% in size; also: potency is read from the fitted curve at half-maximal effect
# In short: as §2
# [19] = qHTS assay to identify small molecule agonists of H2AX - cell viability counter screen (AID 1224847; calls by dose curve; also: nearly all actives have a fitted effect of over 30% in size; also: potency is read from the fitted curve at half-maximal effect)
# In short: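 CHO-K1 wt, 1000 cells/well, o/n 37C; cpds 15 conc, 3 h 37C, 0.76% DMSO; CellTiter-Glo, 30 min RT, luminescence.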
# [20] = qHTS RealTime-Glo MT Cell Viability Assay in HepG2 cells - 24 hour (AID 1224867); also: nearly all actives have a fitted effect of over 50% in size
# In short: as §6
smiles,measurement,setting,value
N#CC(C#N)=C(C#N)C#N,Potency,[1],inactive
same,outcome,[2],inactive
same,Potency,[3],inactive
same,"activity change, positive = activation",[4]; at 92.4 µM (top of the series),-1.38% (inactive)
same,Potency,[5],inactive
same,Potency,[6],inactive
same,Potency,[7],inactive
same,Potency,[8],inactive
same,Potency,[9],inactive
same,Potency,[10],inactive
same,max response,[11],20.6% (inactive)
same,Potency,[12],inactive
same,Potency,[13],inactive
same,Potency,[14],inactive
same,Potency,[15],inactive
same,Potency,[16],inactive
same,outcome,[17],inactive
same,Potency,[18],inactive
COC(=O)Cc1ccccc1,Potency,[1],inactive
same,outcome,[2],inactive
same,Potency,[19],inactive
same,Potency,[5],inactive
same,Potency,[7],inactive
same,Potency,[8],inactive
same,Potency,[9],inactive
same,Potency,[10],inactive
same,Potency,[12],inactive
same,Potency,[13],inactive
same,Potency,[14],inactive
same,Potency,[16],inactive
same,outcome,[17],inactive
same,Potency,[18],inactive
O=C(O)C(F)(F)C(F)(F)C(F)(F)C(F)(F)C(F)(F)C(F)(F)C(F)(F)C(F)(F)F,Potency,[1],inactive
same,outcome,[2],inactive
same,Potency,[19],inactive
same,Potency,[5],inactive
same,Potency,[7],inactive
same,Potency,[8],inactive
same,Potency,[9],inactive
same,Potency,[12],inactive
same,Potency,[13],inactive
same,Potency,[15],inactive
same,Potency,[16],inactive
same,outcome,[17],inactive
same,Potency,[18],inactive
Cc1ccc2c(C)cccc2c1,Potency,[1],inactive
same,outcome,[2],inactive
same,Potency,[5],inactive
same,Potency,[6],inactive
same,Potency,[7],inactive
same,Potency,[8],inactive
same,Potency,[9],inactive
same,max response,[11],4.4% (inactive)
same,Potency,[12],inactive
same,Potency,[13],inactive
same,Potency,[14],inactive
same,Potency,[16],inactive
same,outcome,[17],inactive
same,Potency,[18],inactive
Clc1ccc(Cl)c(Cl)c1,Potency,[1],inactive
same,outcome,[2],inactive
same,Potency,[3],inactive
same,"activity change, positive = activation",[4]; at 92.4 µM (top of the series),-0.809% (inactive) and 5.15% (inactive)
same,Potency,[20],inactive
same,Potency,[5],inactive
same,Potency,[6],inactive
same,Potency,[7],inactive
same,Potency,[8],inactive
same,Potency,[9],inactive
same,Potency,[10],inactive
same,max response,[11],-1.09% (inactive) and 2.8% (inactive)
same,Potency,[12],inactive
same,Potency,[13],inactive
same,Potency,[14],inactive
same,Potency,[15],inactive
same,Potency,[16],inactive
same,outcome,[17],inactive
C[N+](C)(C)CCOC(=O)C(O)(c1ccccc1)c1ccccc1,Potency,[1],inactive
same,outcome,[2],inactive
same,Potency,[20],inactive
same,Potency,[5],inactive
same,Potency,[7],23.9 µM (active)
same,Potency,[8],inactive
same,Potency,[9],inactive
same,max response,[11],0.291% (inactive)
same,Potency,[12],inactive
same,Potency,[13],inactive
same,Potency,[15],inactive
same,Potency,[16],inactive
same,outcome,[17],inactive
same,Potency,[18],inactive
O=[N+]([O-])c1cc(Cl)c(Cl)cc1Cl,Potency,[1],inactive
same,outcome,[2],inactive
same,Potency,[3],inactive
same,"activity change, positive = activation",[4]; at 92.4 µM (top of the series),0.191% (inactive)
same,Potency,[20],inactive
same,Potency,[5],inactive
same,Potency,[6],inactive
same,Potency,[7],inactive
same,Potency,[9],inactive
same,Potency,[10],inactive
same,max response,[11],2.2% (inactive)
same,Potency,[13],inactive
same,Potency,[14],inactive
same,Potency,[16],inactive
same,outcome,[17],inactive
C[C@]12CC[C@H]3[C@@H](CCC4=CC(=O)CC[C@@H]43)[C@@H]1CC[C@@H]2OC(=O)CCc1ccccc1,Potency,[1],inactive
same,outcome,[2],inactive
same,Potency,[3],inactive
same,"activity change, positive = activation",[4]; at 42.5 µM (top of the series),10.2% (inactive)
same,Potency,[5],inactive
same,Potency,[6],inactive
same,Potency,[7],inactive
same,Potency,[9],inactive
same,Potency,[10],inactive
same,max response,[11],0.945% (inactive)
same,Potency,[13],inactive
same,Potency,[14],inactive
same,Potency,[15],inactive
same,Potency,[16],inactive
same,outcome,[17],inactive
same,Potency,[18],inactive
FC(Cl)(Cl)C(F)(Cl)Cl,Potency,[1],inactive
same,outcome,[2],inactive
same,Potency,[19],inactive
same,Potency,[5],inactive
same,Potency,[6],inactive
same,Potency,[7],inactive
same,Potency,[8],inactive
same,Potency,[9],inactive
same,Potency,[10],inactive
same,max response,[11],-10.6% (inactive)
same,Potency,[13],inactive
same,Potency,[14],inactive
same,Potency,[15],inactive
same,Potency,[16],inactive
same,outcome,[17],inactive
O=C([O-])c1ccccn1.O=C([O-])c1ccccn1.O=C([O-])c1ccccn1.[Cr+3],Potency,[1],inactive
same,outcome,[2],inactive
same,Potency,[20],inactive
same,Potency,[5],inactive
same,Potency,[6],inactive
same,Potency,[7],inactive
same,Potency,[8],inactive
same,Potency,[9],inactive
same,Potency,[10],inactive
same,max response,[11],2.2% (inactive)
same,Potency,[13],inactive
same,Potency,[14],inactive
same,Potency,[15],inactive
same,Potency,[16],inactive
same,outcome,[17],inactive
CCCCCCCCCCCCN(C)C,Potency,[1],inactive
same,outcome,[2],inactive
same,Potency,[3],inactive
same,"activity change, positive = activation",[4]; at 92.4 µM (top of the series),3.27% (inactive)
same,Potency,[20],inactive
same,Potency,[6],inactive
same,Potency,[7],inactive
same,Potency,[8],inactive
same,Potency,[9],inactive
same,Potency,[10],inactive
same,Potency,[13],inactive
same,Potency,[14],inactive
same,Potency,[15],inactive
same,outcome,[17],inactive
CCC1(CC)C(=O)NC(=O)NC1=O,Potency,[1],inactive
same,outcome,[2],inactive
same,Potency,[20],inactive
same,Potency,[5],inactive
same,Potency,[6],inactive
same,Potency,[7],inactive
same,Potency,[8],inactive
same,Potency,[9],inactive
same,Potency,[10],inactive
same,max response,[11],0.988% (inactive)
same,Potency,[12],inactive
same,Potency,[13],inactive
same,Potency,[14],inactive
same,outcome,[17],inactive
same,Potency,[18],inactive
CCC(=O)O[C@@H]1C=C2CCC3C(CCC4(C)C3CC[C@@H]4OC(=O)CC)C2CC1 (stereo not given in full),Potency,[1],inactive
same,Potency,[19],inactive
same,Potency,[20],inactive
same,Potency,[6],inactive
same,Potency,[7],inactive
same,Potency,[9],inactive
same,max response,[11],-21.1% (inactive)
same,Potency,[12],inactive
same,Potency,[13],inactive
same,Potency,[14],inactive
same,Potency,[15],inactive
same,Potency,[16],inactive
same,outcome,[17],inactive
CCc1ccccc1N,Potency,[1],inactive
same,outcome,[2],inactive
same,Potency,[6],inactive
same,Potency,[7],inactive
same,Potency,[8],inactive
same,Potency,[9],inactive
same,max response,[11],1.07% (inactive)
same,Potency,[12],inactive
same,Potency,[13],inactive
same,Potency,[14],inactive
same,Potency,[16],inactive
same,outcome,[17],inactive
same,Potency,[18],inactive
Nc1ccccc1C(=O)OCCc1ccccc1,Potency,[1],inactive
same,Potency,[19],101 µM (active) and 89.8 µM (active)
same,Potency,[3],inactive
same,"activity change, positive = activation",[4]; at 92.4 µM (top of the series),18.1% (active) and 10.8% (active)
same,Potency,[20],inactive
same,Potency,[5],24.5 µM (active)
same,Potency,[6],inactive and 43.6 µM (active)
same,Potency,[7],inactive
same,Potency,[8],21.9 µM (active)
same,Potency,[9],24.5 µM (active)
same,Potency,[10],inactive
same,Potency,[11],24.5 µM (active)
same,Potency,[13],21.9 µM (active)
same,Potency,[14],inactive
same,Potency,[15],21.9 µM (active)
same,Potency,[16],21.9 µM (active)
same,outcome,[17],inactive
same,Potency,[18],21.9 µM (active)
